Laboratory results published in PubChem BioAssay (NCI).
About 79,000 compounds went through this panel and 15% of them were active in at least one assay; those are over-represented in the sample as a whole. Unmarked numbers belong to inactive results. Active and inactive are the calls of the source. Rule as the data show it: active = growth inhibition above about 70%; inactive = the rest.

Experiments:
[1] = NCI Yeast Anticancer Drug Screen. Data for the rad50 strain (AID 155);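 also: 0% = growth of vehicle-only cultures of the same strain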; details: S. cerevisiae rad50 strain growth inhibition, active compounds read high
Method in brief: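 Inhibition values express reduced yeast growth in compound-treated cultures relative to vehicle-treated controls.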

[2] = NCI Yeast Anticancer Drug Screen. Data for the mec2-1 strain (AID 157); details: S. cerevisiae mec2-1 strain, active compounds read high
Method in brief: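 Strain: mec2-1 (DNA repair/cell cycle alteration). Compound exposure, then growth measured; inhibition expressed relative to vehicle.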

[3] = NCI Yeast Anticancer Drug Screen. Data for the sgs1 mgt1 strain (AID 161);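 also: 0% = growth of cultures given vehicle only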; details: S. cerevisiae sgs1 mgt1 strain, active compounds read high
Method in brief: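 Test agents were incubated with a DNA-repair-mutant yeast strain. Growth was then read and compared against vehicle-treated controls.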

[4] = NCI Yeast Anticancer Drug Screen. Data for the cln2 rad14 strain (AID 165);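 also: 0% = growth equal to vehicle treated cultures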; details: S. cerevisiae cln2 rad14 strain, active compounds read high
Method in brief: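 Compounds are applied to the cln2 rad14 yeast strain, and growth is then compared with that of vehicle-treated cultures to give inhibition.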

[5] = NCI Yeast Anticancer Drug Screen. Data for the bub3 strain (AID 167); details: S. cerevisiae bub3 mutant strain, active compounds read high
Method in brief: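 Steps: expose the mutant yeast strain to compound; grow alongside vehicle-treated cultures; measure growth; express inhibition against the vehicle cultures.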

[6] = NCI Yeast Anticancer Drug Screen. Data for the mlh1 rad18 strain (AID 175); details: S. cerevisiae mlh1 rad18 strain growth inhibition, active compounds read high
Method in brief: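 Read-out is yeast growth inhibition, calculated against vehicle-only controls. The compound was applied to a strain engineered with DNA damage repair alterations.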

[7] = at 5.0 µM (retest, dose inferred, filed as 0.5)
[8] = at 50.0 µM (retest, dose inferred, filed as 5.0)

Row | Structure (SMILES) | growth inhibition [1, 7] | growth inhibition [1, 8] | growth inhibition ([1]; at 50.0 µM) | growth inhibition [2, 7] | growth inhibition [2, 8] | growth inhibition ([2]; at 50.0 µM) | growth inhibition [3, 7] | growth inhibition [3, 8] | growth inhibition ([3]; at 50.0 µM) | growth inhibition [4, 7] | growth inhibition [4, 8] | growth inhibition ([4]; at 50.0 µM) | growth inhibition [5, 7] | growth inhibition [5, 8] | growth inhibition ([5]; at 50.0 µM) | growth inhibition [6, 7] | growth inhibition [6, 8] | growth inhibition ([6]; at 50.0 µM)
1 | C[CH2][Sn]1([CH2]C)[O]S(=O)(=O)[O]1 | 15% | 77% (active) | 70.2% (active) | 12% | 95% (active) | 76.5% (active) | 12% | 93% (active) | 25.4% | 22% | 56% | 60.2% | 13% | 92% (active) | 45.1% | 12% | 88% (active) | 53.9%
2 | COc1ccc([Se][Se]c2ccc(OC)cc2OC)c(OC)c1 | 18% | 18% | 88.3% (active) | 23% | 23% | 89.8% (active) | 18% | 18% | 88.5% (active) | 9% | 9% | 90% (active) | -4% | -4% | 89.7% (active) | 12% | 12% | 88.4% (active)
3 | CC(=O)[O-].CC(=O)[O-].O=C(N/N=C/c1cc(Cl)cc(Cl)c1[OH2+])c1ccncc1.[Co+2] | 6% | 23% | 51.6% | 17% | 41% | 61.9% | 7% | 33% | 58.2% | 5% | 13% | 26.4% | 2% | 9% | 48% | 4% | 39% | 73.5% (active)
4 | COc1ccc([As]=[As]c2ccc(OC)c(I)c2)cc1I (stereo not given) | 98% (active) | 99% (active) | 99.7% (active) | 100% (active) | 100% (active) | 99.8% (active) | 99% (active) | 100% (active) | 99.8% (active) | 98% (active) | 98% (active) | 99.8% (active) | 99% (active) | 99% (active) | 99.6% (active) | 99% (active) | 99% (active) | 99.7% (active)
5 | CC[C@@]1(O)C[C@H](OC2CC(N(C)C)C(O)C(C)O2)c2c(cc3c(c2O)C(=O)c2c(O)ccc(O)c2C3=O)[C@H]1C(=O)OC (stereo not given in full) | 96% (active) | 98% (active) | 91.1% (active) | 77% (active) | 98% (active) | 92.1% (active) | 88% (active) | 99% (active) | 92.5% (active) | 82% (active) | 99% (active) | 88.7% (active) | 88% (active) | 99% (active) | 91.2% (active) | 94% (active) | 98% (active) | 93.2% (active)
6 | NC[CH2][Sn]([c]1ccccc1)([CH]1CCCCC1)[CH]1CCCCC1 | 99% (active) | 98% (active) | 99% (active) | 100% (active) | 99% (active) | 98.7% (active) | 100% (active) | 99% (active) | 93.3% (active) | 98% (active) | 98% (active) | 97.5% (active) | 98% (active) | 98% (active) | 98.5% (active) | 100% (active) | 98% (active) | 98.9% (active)
7 | C[CH2][Sn]([CH2]C(=O)OC)([CH2]C(=O)OC)[c]1ccccc1 | 97% (active) | 97% (active) | 83.7% (active) | 98% (active) | 98% (active) | 89.2% (active) | 98% (active) | 98% (active) | 87.8% (active) | 86% (active) | 97% (active) | 84.7% (active) | 98% (active) | 98% (active) | 86% (active) | 97% (active) | 97% (active) | 90.8% (active)
8 | C[C@H]1CC[C@@]2(NC1)O[C@H]1C[C@H]3[C@@H]4CC[C@H]5C[C@@H](O)CC[C@]5(C)[C@H]4CC[C@]3(C)[C@H]1[C@@H]2C | 42% | 96% (active) | 92.2% (active) | 27% | 98% (active) | 93.8% (active) | 66% | 99% (active) | 93.5% (active) | 54% | 98% (active) | 91.5% (active) | 64% | 99% (active) | 92.5% (active) | 33% | 98% (active) | 86.8% (active)
9 | O=C(N/N=C/c1cc(Br)cc(Br)c1[O-])c1ccccc1O.O=C(N/N=C/c1cc(Br)cc(Br)c1[O-])c1ccccc1O.[Co+2] | 93% (active) | 97% (active) | 94.6% (active) | 95% (active) | 96% (active) | 95.7% (active) | 91% (active) | 98% (active) | 94.8% (active) | 82% (active) | 97% (active) | 92.5% (active) | 90% (active) | 97% (active) | 95.5% (active) | 95% (active) | 96% (active) | 96% (active)
10 | S=C=[N][Sn]([N]=C=S)([c]1ccccc1)[c]1ccccc1.c1ccc2nc(-c3ccc4ccccc4n3)ccc2c1 | 72% (active) | 98% (active) | 89.3% (active) | 65% | 99% (active) | 91.2% (active) | 84% (active) | 99% (active) | 91.5% (active) | 51% | 99% (active) | 90.8% (active) | 85% (active) | 99% (active) | 90% (active) | 77% (active) | 98% (active) | 77.5% (active)
